Results from the supplement of paper PMC10646978.
± gives the standard deviation.

What was measured:
Settings in all cases: modulator concentration 10 µM
[1] = system: RAW-Dual (murine macrophage reporter line); test: NF-kB reporter (SEAP) activity fold change vs agonist alone; higher = enhanced NF-kB activity
Outline: (§1)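 Overnight stimulation with a PRR agonist followed pre-incubation for 1 hour at 37 °C with compound at 10 μM final. This was done in RAW-Dual murine macrophage reporter cells seeded at 50 000 per well in 384-well plates. NF-κB (SEAP, QUANTI-Blue absorbance at 620 nm) and IRF (Lucia luciferase, QUANTI-Luc luminescence) were read from the supernatant. Each reporter's fold change relative to the mean agonist-only control on the same plate was averaged over replicate plates.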

[2] = system: RAW-Dual (murine macrophage reporter line); test: IRF reporter (Lucia luciferase) activity fold change vs agonist alone; higher = enhanced IRF activity
Outline: as §1

[3] = system: RAW-Dual (murine macrophage reporter line); test: viability score (confluency relative to resting cells, overnight) (fraction); higher = more viable, active = viable (0.7 or more)
Outline: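 Overnight exposure to 10 μM final compound was carried out on RAW-Dual macrophages in 384-well plates. IncuCyte software generated two confluency masks over all wells imaged with IncuCyte. The viability score gives confluency in relation to resting cells. A compound met the cutoff if each mask exceeded 70% of resting cells.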

[4] = agonist: CpG ODN 1826 0.5 ug/mL

Compound | NF-kB reporter [1, 4] | NF-kB reporter ([1]; agonist: LPS 0.1 ug/mL) | NF-kB reporter ([1]; agonist: MPLA […]) | IRF reporter ([2]; agonist: 3'3'-cGAMP 10 ug/mL) | IRF reporter ([2]; agonist: LPS 0.1 ug/mL) | IRF reporter ([2]; agonist: MPLA […]) | viability score [3]
Cc1nnc(C)n1N=Cc1ccc(C(F)(F)F)cc1 | 0.898 ± 0.058 | 0.789 ± 0.061 | 0.962 ± 0.038 | 0.957 ± 0.04 | 0.909 ± 0.063 | 0.886 ± 0.093 | 0.996 (active)
CCN(CC)C(=O)/C(C#N)=C/c1cc(O)c(O)c([N+](=O)[O-])c1 | 1.23 ± 0.23 | 1.08 ± 0.45 | 0.864 ± 0.055 | 0.905 ± 0.035 | 1.22 ± 0.43 | 1.11 ± 0.095 | 0.992 (active)
CCN1C(=O)C(=Cc2cc(Br)ccc2OCCOc2ccccc2Cl)SC1=S | 0.714 ± 0.064 | 0.899 ± 0.11 | 1.1 ± 0.096 | 0.982 ± 0.057 | 1.14 ± 0.086 | 1.18 ± 0.12 | 1.02 (active)
Fc1ccc(Oc2nc(Nc3cccc(Cl)c3)nc(N3CCOCC3)n2)cc1 | 0.331 ± 0.028 | 1.33 ± 0.089 | 2.57 ± 0.15 | 0.757 ± 0.052 | 2.94 ± 0.22 | 2.19 ± 0.34 | 0.84 (active)
CCOc1ccc(C=Nc2cccc3ncccc23)cc1 | 0.971 ± 0.084 | 1.02 ± 0.067 | 0.958 ± 0.077 | 0.424 ± 0.019 | 1.15 ± 0.11 | 0.979 ± 0.095 | 1 (active)
C[C@@H]1COC(Nc2ccc3ncnc(Nc4ccc(OCc5nccs5)c(Cl)c4)c3c2)=N1 | 0.381 ± 0.07 | 0.881 ± 0.17 | 0.84 ± 0.065 | 0.186 ± 0.023 | 0.833 ± 0.2 | 1.27 ± 0.23 | 0.595 (inactive)
CSc1cc(C=NO)c(SC)s1 | 0.874 ± 0.08 | 0.799 ± 0.1 | 0.886 ± 0.085 | 0.713 ± 0.043 | 0.975 ± 0.15 | 1.01 ± 0.27 | 0.285 (inactive)
CCCCOc1ccc(C(=O)Nc2cc(-c3nc4ccccc4o3)ccc2OC)cc1 | 1.08 ± 0.066 | 1.08 ± 0.089 | 0.965 ± 0.025 | 0.965 ± 0.042 | 1.06 ± 0.049 | 1.02 ± 0.098 | 1 (active)
COc1ccc(CC(=O)Nc2ccc(C)c(N3CCCCC3=O)c2)cc1OC | 1.42 ± 0.34 | 1.18 ± 0.09 | 1.06 ± 0.071 | 0.937 ± 0.059 | 0.98 ± 0.14 | 1.06 ± 0.12 | 1 (active)
CC(=O)Nc1ccc(CC(=O)N2C3C=CCC2CC3)cc1 (centres undefined) | 1.32 ± 0.32 | 1.06 ± 0.059 | 1.04 ± 0.14 | 1.01 ± 0.034 | 1.23 ± 0.14 | 1.14 ± 0.19 | 0.954 (active)
CCn1c2ccccc2c2cc(CNCCc3ccc(OC)cc3)ccc21 | 0.369 ± 0.048 | 0.539 ± 0.068 | 1.24 ± 0.1 | 0.479 ± 0.11 | 0.556 ± 0.025 | 2.16 ± 0.28 | 0.0492 (inactive)
CCc1nc2ccccc2[nH]1 | 1.04 ± 0.18 | 0.954 ± 0.076 | 1.06 ± 0.1 | 0.998 ± 0.028 | 1.23 ± 0.12 | 1.44 ± 0.21 | 1.01 (active)
Oc1ccc(OCc2ccccc2)cc1 | 1.78 ± 0.25 | 1.51 ± 0.34 | 1.34 ± 0.095 | 0.665 ± 0.033 | 1.46 ± 0.27 | 1.42 ± 0.17 | 0.832 (active)
CCOC(=O)c1sc(NC(=O)CSc2nc3ccccc3o2)c(C(=O)OCC)c1C | 1.01 ± 0.057 | 1.11 ± 0.09 | 1.06 ± 0.071 | 1.04 ± 0.039 | 1.3 ± 0.096 | 0.995 ± 0.12 | 0.981 (active)
Cc1noc(C)c1CCC(=O)N1CCCC(c2nnc(C(F)(F)F)o2)C1 (centres undefined) | 0.991 ± 0.12 | 1.06 ± 0.087 | 0.923 ± 0.042 | 0.988 ± 0.082 | 1.12 ± 0.1 | 1.02 ± 0.077 | 1.01 (active)
Cl.Fc1ccc([C@@H]2CCNC[C@H]2COc2ccc3c(c2)OCO3)cc1 | 0.575 ± 0.05 | 1 ± 0.051 | 1.23 ± 0.069 | 1.11 ± 0.072 | 1.05 ± 0.055 | 1.04 ± 0.2 | 0.253 (inactive)
CC(C)(C)C(O)/C=C/c1ccc2c(c1)OCO2 (centres undefined) | 1.19 ± 0.066 | 1.26 ± 0.11 | 1.03 ± 0.055 | 0.45 ± 0.029 | 0.877 ± 0.16 | 1.01 ± 0.17 | 0.819 (active)
C=CCNC(=O)CN(Cc1ccccc1)S(=O)(=O)c1ccc(OC)c(OC)c1 | 0.684 ± 0.4 | 0.886 ± 0.078 | 0.946 ± 0.089 | 0.916 ± 0.029 | 1.11 ± 0.14 | 1.13 ± 0.17 | 1.04 (active)
COc1ccc(C2NN(Cc3ccccc3)C3C(=O)N(C)C(=O)C23)cc1 (centres undefined) | 0.902 ± 0.058 | 0.945 ± 0.088 | 1.13 ± 0.086 | 1.26 ± 0.068 | 1.33 ± 0.29 | 1.46 ± 0.5 | 0.955 (active)
O=C(O)CSc1nnc(Br)n1-c1ccc(C2CC2)c2ccccc12 | 1.08 ± 0.15 | 0.924 ± 0.32 | 0.899 ± 0.05 | 0.624 ± 0.15 | 1.35 ± 0.31 | 1.28 ± 0.1 | 1 (active)
Oc1c2c(nc3cc(-c4ccc(Br)cc4)nn13)CCS2 | 1.06 ± 0.084 | 1.04 ± 0.064 | 0.857 ± 0.082 | 0.857 ± 0.03 | 1.19 ± 0.16 | 0.921 ± 0.2 | 1.01 (active)
CN1C(C(=O)Nc2ccccn2)=C(O)c2sc(Cl)cc2S1(=O)=O | 0.744 ± 0.047 | 0.896 ± 0.094 | 1.08 ± 0.11 | 0.955 ± 0.043 | 1.43 ± 0.22 | 1.72 ± 0.59 | 0.967 (active)
CS(=O)(=O)N1CCCCC1C(=O)N(CC1CCCO1)c1nc2c(F)cccc2s1 (centres undefined) | 0.814 ± 0.072 | 1.02 ± 0.1 | 0.773 ± 0.054 | 1.24 ± 0.078 | 1.19 ± 0.077 | 1.23 ± 0.16 | 0.966 (active)
COC(CNS(=O)(=O)c1ccccc1Br)c1ccc(C)s1 (centres undefined) | 1.04 ± 0.1 | 1.05 ± 0.095 | 1.13 ± 0.086 | 0.86 ± 0.082 | 0.965 ± 0.058 | 0.854 ± 0.098 | 0.997 (active)
NC(=S)c1cc2ccc(O)cc2oc1=O | 0.808 ± 0.16 | 1.01 ± 0.082 | 2.26 ± 1.2 | 0.925 ± 0.043 | 0.979 ± 0.12 | 1.05 ± 0.11 | 1.01 (active)
NC(=O)CC[C@H](N)C(=O)O | 0.931 ± 0.076 | 0.998 ± 0.096 | 0.982 ± 0.023 | 0.949 ± 0.082 | 0.998 ± 0.039 | 1.04 ± 0.11 | 1.01 (active)
CCCCCCc1ccc(O)cc1O | 1.02 ± 0.14 | 0.919 ± 0.21 | 0.874 ± 0.058 | 0.588 ± 0.057 | 1.2 ± 0.23 | 1.2 ± 0.13 | 0.298 (inactive)
